Measurements taken from PubChem BioAssay AID1063 (University of Pittsburgh Molecular Library Screening Center, 2008).
Hit rate of the full screen: of about 200,000 compounds, about 18,000 (9%) were called active. Cut-off read from the data, not from the text of the source: active = inhibition above about 50%; inactive = the rest. What follows is part of a selection rich in actives, with near analogues and random picks from the rest.

test: Leishmania major promastigote growth inhibition, primary screen (AID 1063); details: Leishmania major promastigotes, resazurin fluorescence viability; at 10 µM; stronger effect = higher value;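 note: promastigotes grown with compound for 44 hours at 28 °C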

| Compound | inhibition |
| --- | --- |
| Cc1cccc(S(=O)(=O)CC(=O)Nc2nc(-c3ccccc3)cs2)c1 | 98.6% (active) |
| N#C/C(=C(\O)C(F)(F)F)c1nnc2n1CCCCC2 | -2.09% (inactive) |
| CCOC(=O)c1ccc[n+](CC(=O)Nc2ccccc2OC(F)F)c1 | 1.13% (inactive) |
| Cc1cc(C)n(CC(=O)Nc2ccc([N+](=O)[O-])cc2)n1 | -2.52% (inactive) |
| Cc1ccc(CN2CCN(Cc3cccc(C)n3)CC2CCO)cc1 (configuration not stated) | -2.02% (inactive) |
| CCn1c(N)c(Br)c(=O)[nH]c1=O | -8.78% (inactive) |
| O=C(CN1C(=O)C2C3C=CC(C3)C2C1=O)NCCc1ccccc1Cl (configuration not stated) | 0.65% (inactive) |
| O=C(Nc1ccccc1)/C(=C/c1ccc([N+](=O)[O-])cc1)NC(=O)c1ccccc1 | -0.93% (inactive) |
| CCOC(=O)CSc1nc2ccc(C)cc2[nH]1 | -4.89% (inactive) |
| Cc1nnnn1/C(=C\c1ccccc1)C(=O)OCC(=O)N1CC2(C)CC1CC(C)(C)C2 (configuration not stated) | 100% (active) |
| COc1ccc(NC(=O)c2ccccc2[N+](=O)[O-])cc1OC | 59.4% (active) |
| c1ccc(-c2nnc(N3CCOCC3)c3ccccc23)cc1 | 14% (inactive) |
| CCC(=O)OCCNc1nc(-c2ccccc2)nc2ccccc12 | 88.4% (active) |
| COc1ccc(NC(=O)Nc2ccc3nsnc3c2)cc1 | 5.81% (inactive) |
| CC(=O)C1C(c2ccc(Cl)cc2)NC(=O)NC1(O)C(F)(F)F (configuration not stated) | -4.84% (inactive) |
| O=C(NC1CCCCCC1)c1cccnc1Sc1ccc(Cl)cc1 | -4.38% (inactive) |
| CCN(CC(=O)Nc1ccc(Cl)c(S(=O)(=O)N(C)C)c1)Cc1nc2ccccc2c(=O)[nH]1 | -6.29% (inactive) |
| Cc1onc(-c2ccccc2)c1C(=O)N1CCOCC1 | 0.76% (inactive) |
| O=C(COC(=O)/C=C/c1nc2ccccc2s1)Nc1ccccc1Oc1ccccc1 | 51.7% (active) |
| Cc1onc(C(=O)NCc2ccc(F)cc2)c1[N+](=O)[O-] | -5.34% (inactive) |
| CC1CC(C)CN(CC(=O)N2c3ccccc3CCc3ccccc32)C1 (configuration not stated) | 18.5% (inactive) |
| CCC(=O)NC(=S)Nc1ccc(NC(=O)c2ccco2)c(Cl)c1 | -3.46% (inactive) |
| COc1ccc(N2C(=O)/C(=C\c3ccco3)N=C2SCC(N)=O)cc1Cl | 51.5% (active) |

| Compound | inhibition |
| --- | --- |
| COc1cc(OC)nc(N/N=C(\c2ccccc2)c2ccncc2)n1 | -5.12% (inactive) |
| CC[n+]1c(C)n(-c2ccccc2)c2ccc(NC(C)=O)cc21 | 98.2% (active) |
| Cc1nc2nc[nH]n2c(=O)c1C/C=C/c1ccccc1 | -0.45% (inactive) |
| CCN(CC)S(=O)(=O)c1cc([N+](=O)[O-])ccc1NNC(=O)Nc1ccccc1 | 31.2% (inactive) |
| CCCC(=O)NC(=S)Nc1ccc(CN2CCOCC2)cc1 | 5.07% (inactive) |
| COc1ccc(-c2ccc(CNCCCN3CCOCC3)o2)cc1Cl | 40% (inactive) |
| CCCNC(=O)NC(=O)COC(=O)CC(NC(N)=O)c1ccc(Cl)cc1 (configuration not stated) | 56.2% (active) |
| O=c1oc(/C=C/c2ccccc2)nc2ccccc12 | 1.06% (inactive) |
| Fc1ccccc1/C=C1\CCCC2=C1Nc1ncnn1C2c1ccccc1F (configuration not stated) | 98.9% (active) |
| Cc1cccc(Cn2c(N3CCN(c4ccccc4)CC3)nc3c2c(=O)n(C)c(=O)n3C)c1 | -1.6% (inactive) |
| CC(C)(C)n1ncc2c(=O)n(Cc3ccc(Cl)cc3)cnc21 | 0.21% (inactive) |
| O=C(NC1CCCCC1)n1c(=O)oc2cc(S(=O)(=O)N3CCCCC3)ccc21 | 2.93% (inactive) |
| CCCNC(=O)c1ccc(Cl)c(Cl)c1 | -4.03% (inactive) |
| CC(=O)Nc1ccc(S(=O)(=O)N2CCSCC2)cc1 | 0.03% (inactive) |
| O=C(COC(=O)c1c2c(nc3ccccc13)/C(=C\c1cccs1)CCC2)Nc1ccccc1Cl | 27.8% (inactive) |
| CCn1c(SCC(=O)N(C)C2CCS(=O)(=O)C2)nnc1-c1cccs1 (configuration not stated) | -1.56% (inactive) |
| C/C(=N/O)c1ccc(N2C(=O)C3C4C=CC(C3C2=O)C2C3C(=O)N(c5ccc(/C(C)=N/O)cc5)C(=O)C3C42)cc1 (configuration not stated) | -0.53% (inactive) |
| CN(C)c1ccc(/C=N/NC(=O)C(O)c2ccc(Br)cc2)cc1 (configuration not stated) | 4.17% (inactive) |
| COc1ccc(CN(Cc2ccco2)S(=O)(=O)c2ccc(S(=O)(=O)N3CCCC3)cc2)cc1 | -4.09% (inactive) |
| COc1cc2c(cc1OC)C(Nc1ccc(S(N)(=O)=O)cc1)=NC(C)(C)C2 | -2.7% (inactive) |
| COC(=O)COc1ccc(S(=O)(=O)N2CCOCC2)cc1 | -7.05% (inactive) |
| CCOC(=O)c1cnc(-n2nc(C)cc2C)nc1NNc1cc(C)nc(-c2ccccc2)n1 | 100% (active) |
| O=C(Nc1nnc(-c2ccco2)o1)c1ccc(S(=O)(=O)N2CCOCC2)cc1 | 3.15% (inactive) |

| Compound | inhibition |
| --- | --- |
| FC(F)Oc1ccc(NC(=S)NCc2ccco2)cc1Cl | 12.2% (inactive) |
| CC1(C)C2CCC1(C)C(OC(=O)c1ccc(O)cc1)C2 (configuration not stated) | 14.5% (inactive) |
| Cn1cccc1/C=C1\SC(=O)N(CC(=O)Nc2ccc(F)cc2)C1=O | -0.17% (inactive) |
| N#C/C(=C\c1ccccc1C(F)(F)F)C(=O)Nc1ccccc1F | 7.15% (inactive) |
| O=C(CSc1nc2ccccc2o1)N1c2ccccc2Sc2ccc(Cl)cc21 | 71.7% (active) |
| Cc1nc2ccccc2c2oc(C(=O)NCC3CCCO3)cc12 (configuration not stated) | 11.4% (inactive) |
| CCN(CC(=O)NCc1cccs1)S(=O)(=O)c1ccc(NC(C)=O)cc1 | -3.41% (inactive) |
| O=C(O)/C=C/c1ccc(OCCCF)cc1 | -5.86% (inactive) |
| Cc1nc(N2CCC(C)CC2)c2c(C)c(C(=O)Nc3cc(F)ccc3C)sc2n1 | 72.2% (active) |
| COc1ccc(C(=O)NNC(=O)c2cc(C)[nH]n2)cc1 | -2.25% (inactive) |
| CN(C)c1ccc(NC(=O)CSc2n[nH]c(-c3ccco3)n2)cc1 | 47% (inactive) |
| O=C(CCN1CCc2ccccc2C(O)(c2ccccc2)C1)c1ccc2c(c1)OCCO2 (configuration not stated) | 95.3% (active) |
| Cn1c(=O)c2c(nc(NCCc3ccccc3)n2Cc2ccccc2)n(C)c1=O | 15.1% (inactive) |
| Cc1ccccc1-n1c(C)cc(/C=C2\NC(=O)NC2=O)c1C | 7.26% (inactive) |
| O=C(Cn1c(-c2ccccn2)nc2ccccc21)NCCN1CCOCC1 | -2.96% (inactive) |
| Cc1noc(COc2ccccc2OCC(O)CNC(C)(C)C)n1 (configuration not stated) | 5.97% (inactive) |
| Cc1nc(N2CCCCC2)sc1C=O | 6.31% (inactive) |
| Cc1ccc(S(=O)(=O)Cc2cc(-c3ccc(Cl)cc3)no2)cc1 | -0.46% (inactive) |
| S=c1[nH]nc(/C=C/c2ccccc2)o1 | -11.6% (inactive) |
| CS(=O)(=O)N(CC(=O)Nc1ccc(Cl)c(Cl)c1)C1CCCCC1 | 15.8% (inactive) |
| CC(=O)NC(=S)NNC(=O)c1ccc(Br)cc1 | -4.54% (inactive) |
| COc1ccc(C(=O)NCC(=O)N/N=C/c2ccc([N+](=O)[O-])s2)cc1OC | 97% (active) |
| O=C(CSc1nc2[nH]ncc2c(=O)n1-c1ccccc1)N1CCCc2ccccc21 | 15.2% (inactive) |

| Compound | inhibition |
| --- | --- |
| O=C(Nc1cccc([N+](=O)[O-])c1)Nc1ccc(Cl)cn1 | -0.05% (inactive) |
| COC(=O)C1=C(C)N(C)C(=S)NC1c1cc(OC)ccc1OC (configuration not stated) | 3.3% (inactive) |
| CC1CCCN(CCOCCOc2ccccc2-c2ccccc2)C1 (configuration not stated) | 98.6% (active) |
| Cc1ccc(NC(=S)NCc2ccccc2Cl)c(C)c1 | 22.1% (inactive) |
| CCN1CCN(Cc2c(O)ccc3c(=O)c(-c4ccc(OC)c(OC)c4)c(C(F)(F)F)oc23)CC1 | 99.8% (active) |
| CCNC(=O)c1ccc(OCC(=O)Nc2ccc(F)cc2)c(OC)c1 | 0.66% (inactive) |
| CC1(C)CCCC2=C1CC1C(=O)N(c3ccccc3)C(=O)C1C2 (configuration not stated) | 4.86% (inactive) |
| COC(=O)C1=C(C)NC(=O)CC1c1ccccc1OC (configuration not stated) | -5.13% (inactive) |
| O=C(COC(=O)c1cnccn1)Nc1cccc2ccccc12 | -4.62% (inactive) |
| O=C1CC(N2CCN(c3ccc(F)cc3)CC2)C(=O)N1c1ccccc1 (configuration not stated) | -0.81% (inactive) |
| O=C(CCC(=O)OCc1ccc(Cl)cc1)Nc1ccccc1 | -2.39% (inactive) |
| CC(=O)c1ccc(N=C2SCCCN2C(=O)C2CCCCC2)cc1 | 85.8% (active) |
| CCOc1ccc(CN2CCN(Cc3ccon3)CC2CCO)cc1 (configuration not stated) | -5.47% (inactive) |
| Cc1nn(-c2ncc(C(F)(F)F)cc2Cl)c(=O)n1-c1ccccc1 | -12.9% (inactive) |
| NC(=O)C1CCN(Cc2nc3c(Br)cc(Br)cc3c(=O)[nH]2)CC1 | -13% (inactive) |
| Cc1ccc(NC(=O)C(=O)NCc2ccco2)c(C)c1 | -8.28% (inactive) |
| O=C(CSc1nnc(-c2c[nH]c3ccccc23)n1-c1ccc(F)cc1)NCc1ccco1 | 52.5% (active) |
| O=C(O)c1ccn(COc2ccc(Br)cc2)n1 | -6.55% (inactive) |
| CC(=O)c1cnc(SCC(=O)O)nc1C | -12.2% (inactive) |
| Nc1c(C(=O)O)cnn1-c1ccccc1 | -2.24% (inactive) |
| O=C(/C=C/c1ccc(OCc2c(F)cccc2Cl)cc1)N1CCOCC1 | 35.5% (inactive) |
| N#Cc1c(NC(=O)C2CC(Cl)=CCC2C(=O)O)sc2c1CCCCC2 (configuration not stated) | -8.36% (inactive) |
| Cc1ccc(OCC(=O)NNC(=S)NCc2ccccc2)cc1 | -2.06% (inactive) |
